Test results as given in PubChem BioAssay (Tox21).
Records with an inconclusive call do not appear. Activity calls are given as the source filed them. Calls follow the shape of the dose curve; as a rule, active = well fitted activation curve with a large enough effect in the repeat runs; inconclusive = weak or mixed curves; inactive = flat fitted curve, though single readings scatter.
% is scaled to controls: 0 for no effect and ±100 for the full control effect.

Assay: A CellTox Green Cytotoxicity Assay to monitor cytotoxicity in HEK293 cells - 32 hour (AID 1224881); also: nearly all actives have a fitted effect of over 40% in size
Details: CellTox Green fluorescence; series mostly up to 76.8 µM; cytotoxicity increase: at the top concentration
How it was run: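 Real-time, in one plate: 600 HEK293 cells/well with dead-cell DNA dye, pinned compound after 5 h, 37 C incubation over 40 h; viable cells give no appreciable fluorescence.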
For `CC(CCc1ccc2c(c1)OCO2)NN` (stereo not given), the “cytotoxicity increase” value was -2.02% [at 35.3 µM] (inactive). In the case of `CO[Si](C)(OC)OC`, the “cytotoxicity increase” value is reported as -10.3% (inactive). With `CCC1(C)CC(=O)NC1=O` (stereo not given) the “cytotoxicity increase” value was -24.2% [at 35.3 µM] (inactive). For `CC(=O)CC(c1ccc([N+](=O)[O-])cc1)c1c(O)c2ccccc2oc1=O` (stereo not given), the “cytotoxicity increase” value was -5.86% [at 35.3 µM] (inactive). For `CSc1ccc(Oc2ccc(S(N)(=O)=O)cc2CN(C)C)cc1C`, the “cytotoxicity increase” value was 23.5% (inactive). For `COc1ccc([C@@H]2Sc3ccccc3NC(=O)[C@@H]2O)cc1`, the “cytotoxicity increase” value was -1.32% [at 35.3 µM] (inactive). For `Nc1nc(Cl)nc2c1ncn2[C@@H]1O[C@H](CO)[C@@H](O)[C@@H]1F`, the “cytotoxicity increase” value was 0.229% [at 35.3 µM] (inactive). With `C=CC(C)(C)CC(=O)OC` the “cytotoxicity increase” value was 13.1% (inactive). In the case of `O=C(O)C(Cc1cc(I)c(O)c(I)c1)c1ccccc1` (stereo not given), the “cytotoxicity increase” value is reported as -17.6% [at 35.3 µM] (inactive). In the case of `CO[C@@]12[C@H](COC(N)=O)C3=C(C(=O)C(C)=C(N)C3=O)N1C[C@@H]1N[C@@H]12`, the “cytotoxicity increase” value is reported as 12.1% [at 35.3 µM] (inactive). For `CC1=NN(c2ccc(C(=O)O)cc2)C(=O)C1`, the “cytotoxicity increase” value was -1.23% (inactive). With `CN(C)C(=O)Nc1ccc(Oc2ccc(Cl)cc2)cc1` the “cytotoxicity increase” value was 1.31% (inactive). With `CNC(=S)NC` the “cytotoxicity increase” value was -3.36% (inactive). In the case of `CCCCC(=O)O[C@]1(C(=O)CO)CC[C@H]2[C@@H]3CCC4=CC(=O)CC[C@]4(C)[C@H]3[C@@H](O)C[C@@]21C`, the “cytotoxicity increase” value is reported as 8.86% [at 35.3 µM] (inactive). For `C1COCO1`, the “cytotoxicity increase” value was 5.35% (inactive). With `Cc1ccnc2ccccc12` the “cytotoxicity increase” value was -0.998% (inactive). For `CO[C@H]1O[C@H](CO)[C@@H](O)[C@H](O)[C@H]1O`, the “cytotoxicity increase” value was 1.28% (inactive). For `CC(=O)Oc1ccc(C(=C2CCCCC2)c2ccc(OC(C)=O)cc2)cc1`, the “cytotoxicity increase” value was 0.739% [at 35.3 µM] (inactive). For `CCc1cccc(N(C)C(N)=Nc2cccc3ccccc23)c1`, the “cytotoxicity increase” value was -7.72% [at 35.3 µM] (inactive). For `CCCCCCCC/C=C\CCCCCCCC(=O)OC`, the “cytotoxicity increase” value was -1.19% (inactive). In the case of `ON(Cc1ccccc1)Cc1ccccc1`, the “cytotoxicity increase” value is reported as 6.57% (inactive). In the case of `CCC(C)(C)C1CCC(O)CC1` (stereo not given), the “cytotoxicity increase” value is reported as 10.3% (inactive). In the case of `c1cc[c]([Bi]([c]2ccccc2)[c]2ccccc2)cc1`, the “cytotoxicity increase” value is reported as 10.5% (inactive). For `CC(C)(C)C(=O)O`, the “cytotoxicity increase” value was 11.5% (inactive). With `NCC1CCCC(CN)C1` (stereo not given) the “cytotoxicity increase” value was 17% (inactive). In the case of `Cc1occc1C(=O)Nc1ccc(C(=O)N2CCC(F)(F)/C(=C\C(=O)N3CCC(N4CCCCC4)CC3)c3ccccc32)cc1`, the “cytotoxicity increase” value is reported as 0.946% [at 35.3 µM] (inactive). In the case of `COc1cc2c(cc1OC)-c1cc(=Nc3c(C)cc(C)cc3C)n(C)c(=O)n1CC2`, the “cytotoxicity increase” value is reported as 15.6% [at 35.3 µM] (inactive). For `Cc1ccccc1N1C(=O)c2cc(S(N)(=O)=O)c(Cl)cc2NC1C` (stereo not given), the “cytotoxicity increase” value was 0.0686% [at 35.3 µM] (inactive). In the case of `C=CC(=C)CCCC(C)(C)OC(C)=O`, the “cytotoxicity increase” value is reported as -19% (inactive). With `NC(=O)N(O)[C@@H]1COc2cc(OCc3ccccc3)ccc21` the “cytotoxicity increase” value was -7.84% (inactive). In the case of `O=C(OCCOCCO)c1ccccc1Nc1cccc(C(F)(F)F)c1`, the “cytotoxicity increase” value is reported as 5.96% [at 35.3 µM] (inactive). For `CN1CCN(c2c(F)cc3c(=O)c(C(=O)O)cn4c3c2OCN4C)CC1`, the cytotoxicity increase was -5.3% [at 15.8 µM] (inactive). With `OCC1CC=CCC1` (stereo not given) the “cytotoxicity increase” value was -17.5% (inactive). In the case of `CC(C)CCCCCOC(=O)CCCCC(=O)OCCCCCC(C)C`, the “cytotoxicity increase” value is reported as -2.86% (inactive). For `CO[C@H]1C=CO[C@@]2(C)Oc3c(C)c(O)c4c(O)c(c5c(c4c3C2=O)=NC2(CCN(CC(C)C)CC2)N=5)NC(=O)/C(C)=C\C=C/[C@H](C)[C@H](O)[C@@H](C)[C@@H](O)[C@@H](C)[C@H](OC(C)=O)[C@@H]1C`, the “cytotoxicity increase” value was -4.16% (inactive). For `CN1Cc2cc(C(=O)N3CCC(C4CCNCC4)CC3)ccc2N[C@@H](CC(=O)O)C1=O`, the “cytotoxicity increase” value was 2.87% [at 35.3 µM] (inactive). In the case of `COC(=O)c1cc(Cl)ccc1NS(=O)(=O)C(F)(F)F`, the “cytotoxicity increase” value is reported as -10.2% [at 35.3 µM] (inactive). For `CCOCCn1c(C2CCN(CCc3ccc(C(C)(C)C(=O)O)cc3)CC2)nc2ccccc21`, the “cytotoxicity increase” value was -18.3% [at 35.3 µM] (inactive). In the case of `CCc1c2c(nc3ccc(OC(=O)N4CCC(N5CCCCC5)CC4)cc13)-c1cc3c(c(=O)n1C2)COC(=O)[C@]3(O)CC`, the “cytotoxicity increase” value is reported as 8.86% [at 35.3 µM] (inactive). With `CC1CC(=O)NN=C1c1ccc(NCC(C)(C)NCC(O)COc2cc(Cl)ccc2C#N)cc1` (stereo not given) the “cytotoxicity increase” value was 7.13% [at 35.3 µM] (inactive).

Assay: A CellTox Green Cytotoxicity Assay to monitor cytotoxicity in HepG2 cells - 0 hour (AID 1224882); also: nearly all actives have a fitted effect of over 35% in size
Details: CellTox Green fluorescence; series mostly up to 76.8 µM; cytotoxicity: at the top concentration
How it was run: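 Cytotoxicity was tracked as dead-cell DNA fluorescence in HepG2 cells treated with test compounds at 37 C; each time-point value comes from one kinetic series spanning 0, 8, 16, 24, 32 and 40 h.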
For `CC(CCc1ccc2c(c1)OCO2)NN` (stereo not given), the “cytotoxicity” value was 0.697% [at 35.3 µM] (inactive). In the case of `CO[Si](C)(OC)OC`, the “cytotoxicity” value is reported as -2.13% (inactive). With `CCC1(C)CC(=O)NC1=O` (stereo not given) the “cytotoxicity” value was -9.33% [at 35.3 µM] (inactive). In the case of `CC(=O)CC(c1ccc([N+](=O)[O-])cc1)c1c(O)c2ccccc2oc1=O` (stereo not given), the “cytotoxicity” value is reported as 0.0634% [at 35.3 µM] (inactive). For `CSc1ccc(Oc2ccc(S(N)(=O)=O)cc2CN(C)C)cc1C`, the “cytotoxicity” value was 1.69% (inactive). For `COc1ccc([C@@H]2Sc3ccccc3NC(=O)[C@@H]2O)cc1`, the “cytotoxicity” value was -1.13% [at 35.3 µM] (inactive). With `Nc1nc(Cl)nc2c1ncn2[C@@H]1O[C@H](CO)[C@@H](O)[C@@H]1F` the “cytotoxicity” value was -8.97% [at 35.3 µM] (inactive). With `C=CC(C)(C)CC(=O)OC` the “cytotoxicity” value was -4.58% (inactive). With `O=C(O)C(Cc1cc(I)c(O)c(I)c1)c1ccccc1` (stereo not given) the “cytotoxicity” value was -11.8% [at 35.3 µM] (inactive). In the case of `CO[C@@]12[C@H](COC(N)=O)C3=C(C(=O)C(C)=C(N)C3=O)N1C[C@@H]1N[C@@H]12`, the “cytotoxicity” value is reported as -1.89% [at 35.3 µM] (inactive). With `CC1=NN(c2ccc(C(=O)O)cc2)C(=O)C1` the “cytotoxicity” value was -7.37% (inactive). For `CN(C)C(=O)Nc1ccc(Oc2ccc(Cl)cc2)cc1`, the “cytotoxicity” value was 0.259% (inactive). With `CNC(=S)NC` the “cytotoxicity” value was 0.668% (inactive). With `CCCCC(=O)O[C@]1(C(=O)CO)CC[C@H]2[C@@H]3CCC4=CC(=O)CC[C@]4(C)[C@H]3[C@@H](O)C[C@@]21C` the “cytotoxicity” value was -0.962% [at 35.3 µM] (inactive). In the case of `C1COCO1`, the “cytotoxicity” value is reported as -1.64% (inactive). With `Cc1ccnc2ccccc12` the “cytotoxicity” value was 8.01% (inactive). For `CO[C@H]1O[C@H](CO)[C@@H](O)[C@H](O)[C@H]1O`, the “cytotoxicity” value was -1.1% (inactive). In the case of `CC(=O)Oc1ccc(C(=C2CCCCC2)c2ccc(OC(C)=O)cc2)cc1`, the “cytotoxicity” value is reported as -20.8% [at 35.3 µM] (inactive). With `CCc1cccc(N(C)C(N)=Nc2cccc3ccccc23)c1` the “cytotoxicity” value was 0.551% [at 35.3 µM] (inactive). With `CCCCCCCC/C=C\CCCCCCCC(=O)OC` the “cytotoxicity” value was -5.47% (inactive). For `ON(Cc1ccccc1)Cc1ccccc1`, the “cytotoxicity” value was 0.0453% (inactive). With `CCC(C)(C)C1CCC(O)CC1` (stereo not given) the “cytotoxicity” value was -0.682% (inactive). With `c1cc[c]([Bi]([c]2ccccc2)[c]2ccccc2)cc1` the “cytotoxicity” value was 7.94% (inactive). In the case of `CC(C)(C)C(=O)O`, the “cytotoxicity” value is reported as 1.5% (inactive). For `NCC1CCCC(CN)C1` (stereo not given), the “cytotoxicity” value was 2.39% (inactive). With `Cc1occc1C(=O)Nc1ccc(C(=O)N2CCC(F)(F)/C(=C\C(=O)N3CCC(N4CCCCC4)CC3)c3ccccc32)cc1` the “cytotoxicity” value was -0.114% [at 35.3 µM] (inactive). In the case of `COc1cc2c(cc1OC)-c1cc(=Nc3c(C)cc(C)cc3C)n(C)c(=O)n1CC2`, the “cytotoxicity” value is reported as -9.13% [at 35.3 µM] (inactive). For `Cc1ccccc1N1C(=O)c2cc(S(N)(=O)=O)c(Cl)cc2NC1C` (stereo not given), the “cytotoxicity” value was -5.43% [at 35.3 µM] (inactive). With `C=CC(=C)CCCC(C)(C)OC(C)=O` the “cytotoxicity” value was -2.28% (inactive). For `NC(=O)N(O)[C@@H]1COc2cc(OCc3ccccc3)ccc21`, the “cytotoxicity” value was 1.7% (inactive). In the case of `O=C(OCCOCCO)c1ccccc1Nc1cccc(C(F)(F)F)c1`, the “cytotoxicity” value is reported as 1.35% [at 35.3 µM] (inactive). For `CN1CCN(c2c(F)cc3c(=O)c(C(=O)O)cn4c3c2OCN4C)CC1`, the cytotoxicity was -9.31% [at 15.8 µM] (inactive). In the case of `OCC1CC=CCC1` (stereo not given), the “cytotoxicity” value is reported as 0.0124% (inactive). For `CC(C)CCCCCOC(=O)CCCCC(=O)OCCCCCC(C)C`, the “cytotoxicity” value was 0.115% (inactive). For `CO[C@H]1C=CO[C@@]2(C)Oc3c(C)c(O)c4c(O)c(c5c(c4c3C2=O)=NC2(CCN(CC(C)C)CC2)N=5)NC(=O)/C(C)=C\C=C/[C@H](C)[C@H](O)[C@@H](C)[C@@H](O)[C@@H](C)[C@H](OC(C)=O)[C@@H]1C`, the “cytotoxicity” value was -18.9% (inactive). For `CN1Cc2cc(C(=O)N3CCC(C4CCNCC4)CC3)ccc2N[C@@H](CC(=O)O)C1=O`, the “cytotoxicity” value was -0.724% [at 35.3 µM] (inactive). For `COC(=O)c1cc(Cl)ccc1NS(=O)(=O)C(F)(F)F`, the “cytotoxicity” value was 0.376% [at 35.3 µM] (inactive). For `CCOCCn1c(C2CCN(CCc3ccc(C(C)(C)C(=O)O)cc3)CC2)nc2ccccc21`, the “cytotoxicity” value was -10.7% [at 35.3 µM] (inactive). With `CCc1c2c(nc3ccc(OC(=O)N4CCC(N5CCCCC5)CC4)cc13)-c1cc3c(c(=O)n1C2)COC(=O)[C@]3(O)CC` the “cytotoxicity” value was 0.828% [at 35.3 µM] (inactive). In the case of `CC1CC(=O)NN=C1c1ccc(NCC(C)(C)NCC(O)COc2cc(Cl)ccc2C#N)cc1` (stereo not given), the “cytotoxicity” value is reported as -9.06% [at 35.3 µM] (inactive).
